Assay results as given in PubChem BioAssay (NCATS).
Results filed as inconclusive are left out. Calls of active or inactive are those of the source. Unless noted, calls follow the shape of the dose curve; as a rule, active = well fitted curve in the direction sought with a large enough effect; inconclusive = small, poorly fitted or top-dose-only effect, or another doubt; inactive = no such curve, though single readings can be large; an effect the other way counts as inactive or inconclusive.

Tests used:
[1] = AP1 Signaling Pathway (AID 357; active = well fitted curve in either direction with a large enough effect, not every such curve was filed as active;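 also: ME-180 reporter cells stimulated with EGF at its EC50 level; % is scaled to controls: 0 for no effect and ±100 for the full control effect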)
Outline: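 In this screen, ME-180 cells in Opti-MEM with 0.5% dialyzed FBS received EC50 EGF and compound titrations for 5 h. AP-1 reporter beta-lactamase was detected via CCF4 ratio, giving AC50 for positive and negative modulators.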

[2] = target: Cytochrome P450 1A2 (Homo sapiens) (UniProt P05177); experiment: p450-cyp1a2 (AID 410; calls by dose curve; also: potency is read from the fitted curve at half-maximal effect;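 as to activity change, negative = inhibition: -100% = full effect of reference inhibitor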)
Cytochrome P450 1A2 (Homo sapiens), sequence (P05177 whole entry, looked up): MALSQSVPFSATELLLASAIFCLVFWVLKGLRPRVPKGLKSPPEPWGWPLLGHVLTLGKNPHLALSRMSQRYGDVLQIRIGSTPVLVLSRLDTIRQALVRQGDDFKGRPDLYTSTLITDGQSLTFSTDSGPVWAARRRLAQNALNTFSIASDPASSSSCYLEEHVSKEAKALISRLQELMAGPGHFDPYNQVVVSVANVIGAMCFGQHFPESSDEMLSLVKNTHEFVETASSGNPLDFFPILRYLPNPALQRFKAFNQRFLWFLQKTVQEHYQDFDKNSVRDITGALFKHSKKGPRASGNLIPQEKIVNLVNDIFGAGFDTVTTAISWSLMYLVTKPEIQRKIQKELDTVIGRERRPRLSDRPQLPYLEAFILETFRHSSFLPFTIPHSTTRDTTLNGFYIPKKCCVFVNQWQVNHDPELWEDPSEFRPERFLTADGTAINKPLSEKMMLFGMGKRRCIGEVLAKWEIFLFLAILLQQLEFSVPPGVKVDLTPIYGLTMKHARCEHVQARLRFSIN
Outline: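 Human CYP1A2 (20nM) demethylated Luciferin-ME at its Km (100uM) in 100mM KPO4. After 10 min compound preincubation, NADPH regeneration ran the reaction 60 min at room temperature. Luciferin was read by luminescence, normalized to 57 uM furafylline.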

[3] = NFAT Signaling Pathway (AID 444; active = well fitted curve in either direction with a large enough effect, not every such curve was filed as active;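 also: carbachol stimulus at about its EC50 of 1 µM final; % is scaled to controls: 0 for no effect and ±100 for the full control effect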); details: Jurkat NFAT-bla M1, carbachol, beta-lactamase ratio, 5 h; at 17.2 µM (top of the series) unless noted
Outline: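 Jurkat cells with NFAT-driven β-lactamase reporter and co-expressed M1 receptor, stimulated with carbachol (final 1 uM, ~EC50), compound titration, 5 h at 37 °C. CCF4 loaded 1 h at RT; 460/530 nm ratio gave %activity and AC50.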

[4] = Stat Signaling Pathway (AID 446; active = well fitted curve in either direction with a large enough effect, not every such curve was filed as active;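 also: ME-180 cervical cancer cells given 40 pM IL-6 alongside compound; SIE-controlled beta-lactamase reporter measured as 460/530 nm FRET emission ratio; % is scaled to controls: 0 for no effect and ±100 for the full control effect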)
Outline: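 ME-180 SIE-bla cells; overnight plating; cpd + IL-6 40 pM, 5 h, 37 C; LiveBLAzer 2.5 h RT; 460/530 nm emission ratio. Normalized to 300 pM IL-6 and 125 nM JAK inhibitor controls.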

[5] = target: Mitogen-activated protein kinase 10 (Mus musculus) (UniProt Q61831); experiment: JNK3 AlphaScreen Assay (AID 530; active = well fitted curve in either direction with a large enough effect, not every such curve was filed as active;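 also: kinase came from lysate of stimulated human HepG2 cells; signal reports phosphorylation of biotinylated GST-cJun 1-79 at Ser73 with 10 µM ATP; % is scaled to controls: 0 for no effect and ±100 for the full control effect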)
Outline: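 qHTS format: compounds tested as titrations against IL-1beta/TNF-alpha-activated HepG2 lysate JNK3 with biotin-GST-cJun substrate and 10 uM ATP at room temperature. Loss of anti-phospho-cJun AlphaScreen signal indicates inhibition.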

[6] = qHTS Assay for Lipid Storage Modulators (AID 1519; calls by dose curve); details: Drosophila S3 cells, BODIPY lipid droplet/cell ratio, laser cytometry, cells loaded with oleic acid; for activity change, negative = inhibition: at 25.7 µM (top of the series)
Outline: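 Cells seeded at 5,000 per well were treated with compounds over a concentration series and loaded with oleic acid (400 uM, as added). Lipid droplet fluorescence (488 nm excitation, 500-530 nm channel) was read by laser-scanning cytometry and normalized to 20 uM Triacsin C.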

[7] = target: ATP-dependent 6-phosphofructokinase (Trypanosoma brucei brucei) (UniProt O15648); experiment: qHTS Assay to Find Inhibitors of T. brucei phosphofructokinase: hit validation (AID 492961)
ATP-dependent 6-phosphofructokinase (Trypanosoma brucei brucei), sequence (O15648 whole entry, looked up): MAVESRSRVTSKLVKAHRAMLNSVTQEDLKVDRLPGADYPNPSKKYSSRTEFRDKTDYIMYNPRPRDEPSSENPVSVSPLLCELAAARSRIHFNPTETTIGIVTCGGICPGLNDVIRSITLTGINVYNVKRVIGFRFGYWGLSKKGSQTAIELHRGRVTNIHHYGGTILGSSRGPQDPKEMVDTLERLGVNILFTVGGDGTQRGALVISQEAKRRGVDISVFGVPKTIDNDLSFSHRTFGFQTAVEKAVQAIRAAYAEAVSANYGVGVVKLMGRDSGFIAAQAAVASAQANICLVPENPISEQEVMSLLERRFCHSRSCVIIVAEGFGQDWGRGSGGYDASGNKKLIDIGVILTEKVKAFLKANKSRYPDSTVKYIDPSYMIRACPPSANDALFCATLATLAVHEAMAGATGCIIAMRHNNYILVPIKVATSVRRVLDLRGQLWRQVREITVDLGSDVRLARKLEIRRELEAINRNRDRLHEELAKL
Outline: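 Compounds titrated; %activity normalized to 0x and 1x enzyme controls, curve-fitted. Readout: ADP-Glo luminescence after 45 min room-temperature reaction of 1.25 nM PFK, 0.1 mM ATP, 0.5 mM F6P, pH 8.0.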

[8] = target: Luciferin 4-monooxygenase (Photinus pyralis) (UniProt P08659); experiment: Biochemical firefly luciferase enzyme assay for NPC (AID 624030);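 also: purified P. pyralis luciferase at 10 nM with luciferin and ATP substrate; 0% = DMSO and -100% = full luciferase inhibition by PTC124 control; nearly all actives have a fitted effect of over 70% in size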
Luciferin 4-monooxygenase (Photinus pyralis), sequence (P08659 whole entry, looked up): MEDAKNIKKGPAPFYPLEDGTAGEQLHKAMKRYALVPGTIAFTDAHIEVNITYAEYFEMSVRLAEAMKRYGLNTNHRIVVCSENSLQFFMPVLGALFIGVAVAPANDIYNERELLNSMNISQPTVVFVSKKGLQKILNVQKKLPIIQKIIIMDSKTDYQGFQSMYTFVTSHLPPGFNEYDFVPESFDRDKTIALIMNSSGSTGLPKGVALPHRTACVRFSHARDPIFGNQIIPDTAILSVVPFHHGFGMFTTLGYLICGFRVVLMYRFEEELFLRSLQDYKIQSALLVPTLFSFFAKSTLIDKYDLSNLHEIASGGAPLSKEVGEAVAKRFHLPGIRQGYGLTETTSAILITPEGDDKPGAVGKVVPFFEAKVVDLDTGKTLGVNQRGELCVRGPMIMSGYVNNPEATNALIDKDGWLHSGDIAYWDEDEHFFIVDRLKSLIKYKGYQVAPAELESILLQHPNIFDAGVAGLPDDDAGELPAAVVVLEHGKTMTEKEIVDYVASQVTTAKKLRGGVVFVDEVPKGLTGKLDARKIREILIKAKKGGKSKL
Outline: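 Purified P. pyralis luciferase at 10 nM in 50 mM Tris Acetate (final), luminescence read within 5 minutes of enzyme addition to compounds. Activity normalised to PTC124 versus DMSO; concentration-response curves classed by r2, magnitude and activity.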

[9] = S16 Schwann cell PMP22 intronic element firefly luciferase assay (AID 624032);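 also: plate controls were DMSO for no effect and PTC124 positive control mean for full effect; nearly all actives have a fitted effect of over 30% in size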
Outline: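 Rat S16 Schwann cells stably carrying firefly luciferase driven by a PMP22 intronic element, in 10% FBS, treated 24 h at 37 C. ONE-Glo luminescence normalized to PTC124 control and DMSO (0%); curves classed by r2, magnitude and activity.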

[10] = qHTS profiling for inhibitors of Plasmodium falciparum proliferation (AID 504749); also: potency is read from the fitted curve at half-maximal effect;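 as to activity, negative = inhibition: 0% = DMSO vehicle and full inhibition = artemisinin control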; as to all read-outs here: nearly all actives have a fitted effect of over 60% in size; details: P. falciparum in erythrocytes, SYBR Green DNA, 72 h; for activity, negative = inhibition: at 12.8 µM (top of the series)
Outline: (§1)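 Readout was DNA-dye fluorescence from lysed cultures, ex 485/em 535 nm. Parasitized red cells had grown 72 h with compound; data scaled between 0.29 uM artemisinin and DMSO wells and corrected using vehicle-only plates.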

CP191 = experiment: as above; details: P. falciparum in erythrocytes, SYBR Green DNA, 72 h; series mostly up to 12.8 µM
Outline: as §1

CP217 = experiment: as above; details: P. falciparum in erythrocytes, SYBR Green DNA, 72 h; series mostly up to 12.8 µM
Outline: as §1

CP250 = experiment: as above; details: P. falciparum in erythrocytes, SYBR Green DNA, 72 h; series mostly up to 12.8 µM
Outline: as §1

CP256 = experiment: as above; details: P. falciparum in erythrocytes, SYBR Green DNA, 72 h; series mostly up to 12.8 µM
Outline: as §1

FAB9 = experiment: as above; details: P. falciparum in erythrocytes, SYBR Green DNA, 72 h; series mostly up to 12.8 µM
Outline: as §1

[11] = target: 3',5'-cyclic-AMP phosphodiesterase 4B (Homo sapiens) (UniProt Q07343); experiment: qHTS Assay for Inhibitors of PDE-IV (AID 607; active = well fitted activation curve with a large enough effect in the main read-out, with a control signal flat, not every such curve was filed as active; also: % of control where 0% means no effect)
3',5'-cyclic-AMP phosphodiesterase 4B (Homo sapiens), sequence (Q07343 whole entry, looked up): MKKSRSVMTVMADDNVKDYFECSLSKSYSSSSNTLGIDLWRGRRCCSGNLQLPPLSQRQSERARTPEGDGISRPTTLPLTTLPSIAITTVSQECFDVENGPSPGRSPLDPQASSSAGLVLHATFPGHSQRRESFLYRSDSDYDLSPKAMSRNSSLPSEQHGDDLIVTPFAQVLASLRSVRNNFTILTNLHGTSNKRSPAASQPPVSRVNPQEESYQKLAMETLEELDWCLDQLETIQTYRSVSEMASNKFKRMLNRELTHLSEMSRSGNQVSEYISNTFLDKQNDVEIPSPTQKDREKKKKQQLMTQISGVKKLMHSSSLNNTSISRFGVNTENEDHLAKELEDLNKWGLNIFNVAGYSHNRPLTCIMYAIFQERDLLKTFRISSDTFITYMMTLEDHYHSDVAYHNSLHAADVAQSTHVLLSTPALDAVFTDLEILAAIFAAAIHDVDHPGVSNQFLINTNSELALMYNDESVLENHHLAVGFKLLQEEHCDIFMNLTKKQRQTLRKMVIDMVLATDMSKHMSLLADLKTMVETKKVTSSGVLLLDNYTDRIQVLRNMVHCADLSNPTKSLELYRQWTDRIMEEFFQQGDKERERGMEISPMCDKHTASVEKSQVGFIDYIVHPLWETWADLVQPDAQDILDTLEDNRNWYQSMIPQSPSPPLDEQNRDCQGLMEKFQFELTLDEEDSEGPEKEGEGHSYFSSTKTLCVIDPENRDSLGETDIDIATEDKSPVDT
Outline: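 ACTOne HEK293 cells carry a modified cAMP-gated CNG channel and express endogenous PDE4; plated 1000 cells/well, compounds up to 22.9 uM final. Membrane-potential dye fluorescence (ex 535/em 590) was read; parental cells received 10 uM forskolin + 100 uM RO 20-1724.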

[12] = target: Ubiquitin carboxyl-terminal hydrolase 1 (Homo sapiens) (UniProt O94782); experiment: Inhibitors of USP1/UAF1: Pilot qHTS (AID 504865);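 also: rhodamine fluorescence freed from ubiquitin-rhodamine substrate followed over time; top concentration of the series differs between compounds; % is scaled to controls: 0 for no effect and ±100 for the full control effect; nearly all actives have a fitted effect of over 35% in size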
Ubiquitin carboxyl-terminal hydrolase 1 (Homo sapiens), sequence (O94782 whole entry, looked up): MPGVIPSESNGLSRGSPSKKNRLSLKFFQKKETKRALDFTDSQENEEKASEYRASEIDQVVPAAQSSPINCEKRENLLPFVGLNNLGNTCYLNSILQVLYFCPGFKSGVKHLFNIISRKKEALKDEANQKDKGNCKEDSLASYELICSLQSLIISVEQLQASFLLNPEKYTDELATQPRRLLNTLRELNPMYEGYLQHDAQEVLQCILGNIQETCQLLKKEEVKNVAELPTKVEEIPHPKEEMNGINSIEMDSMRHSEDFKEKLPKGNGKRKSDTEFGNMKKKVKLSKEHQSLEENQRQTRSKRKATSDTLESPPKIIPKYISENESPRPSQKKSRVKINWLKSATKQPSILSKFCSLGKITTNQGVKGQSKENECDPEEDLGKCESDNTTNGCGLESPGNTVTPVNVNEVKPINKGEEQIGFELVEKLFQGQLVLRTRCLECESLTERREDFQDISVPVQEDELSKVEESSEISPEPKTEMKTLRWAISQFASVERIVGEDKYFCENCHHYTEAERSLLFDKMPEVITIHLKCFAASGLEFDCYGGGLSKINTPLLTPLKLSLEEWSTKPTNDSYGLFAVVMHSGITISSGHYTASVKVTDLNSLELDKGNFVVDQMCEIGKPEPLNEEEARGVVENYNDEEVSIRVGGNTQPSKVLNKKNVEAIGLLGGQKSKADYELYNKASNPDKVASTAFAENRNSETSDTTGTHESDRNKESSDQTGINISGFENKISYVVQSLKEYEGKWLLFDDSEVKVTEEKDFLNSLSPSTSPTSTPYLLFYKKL
Outline: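 Kinetic fluorescence assay: 1nM USP1/UAF1, 15 min compound preincubation, then 150nM Ub-Rho; 480/540 nm.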

JCK = experiment: qHTS profiling for inhibitors of Plasmodium falciparum proliferation (AID 504749); also: nearly all actives have a fitted effect of over 60% in size; also: potency is read from the fitted curve at half-maximal effect;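 as to activity, negative = inhibition: 0% = DMSO vehicle and full inhibition = artemisinin control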; details: P. falciparum in erythrocytes, SYBR Green DNA, 72 h; series mostly up to 12.8 µM
Outline: as §1

[13] = target: Glucocorticoid receptor (Homo sapiens) (UniProt P04150); experiment: GR-GFP Redistribution (AID 450;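 active = compounds whose dose series gives a full or clear partial fitted curve of increased nuclear translocation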; also: potency is read from the fitted curve at half-maximal effect); details: U2OS GR-GFP nuclear translocation, laser cytometry, 2 h
Glucocorticoid receptor (Homo sapiens), sequence (P04150 whole entry, looked up, the tested form may be a part): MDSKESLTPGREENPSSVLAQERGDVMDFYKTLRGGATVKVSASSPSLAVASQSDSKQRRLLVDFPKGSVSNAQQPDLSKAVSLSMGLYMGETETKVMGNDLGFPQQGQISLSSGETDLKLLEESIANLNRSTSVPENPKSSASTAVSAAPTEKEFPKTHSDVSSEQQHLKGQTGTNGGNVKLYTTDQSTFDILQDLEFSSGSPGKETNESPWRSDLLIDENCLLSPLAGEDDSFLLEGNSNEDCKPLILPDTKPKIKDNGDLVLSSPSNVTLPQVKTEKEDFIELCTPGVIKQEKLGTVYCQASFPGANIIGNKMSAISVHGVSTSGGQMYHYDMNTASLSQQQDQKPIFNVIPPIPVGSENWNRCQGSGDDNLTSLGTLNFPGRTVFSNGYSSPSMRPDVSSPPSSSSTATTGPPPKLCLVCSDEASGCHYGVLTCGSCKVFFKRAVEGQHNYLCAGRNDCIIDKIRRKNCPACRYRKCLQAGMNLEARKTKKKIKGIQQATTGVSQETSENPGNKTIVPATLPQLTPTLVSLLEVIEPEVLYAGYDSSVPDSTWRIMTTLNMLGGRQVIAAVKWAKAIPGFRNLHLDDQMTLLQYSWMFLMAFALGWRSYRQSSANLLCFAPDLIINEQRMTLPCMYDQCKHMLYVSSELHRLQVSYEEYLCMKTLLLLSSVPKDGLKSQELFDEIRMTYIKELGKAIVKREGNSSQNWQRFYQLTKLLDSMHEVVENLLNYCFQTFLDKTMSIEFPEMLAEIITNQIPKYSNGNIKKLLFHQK

[14] = target: Glucocorticoid receptor (Homo sapiens) (UniProt P04150); experiment: GR-EFC Redistribution (AID 451; calls by dose curve; also: potency is read from the fitted curve at half-maximal effect); details: CHO-K1 GR-EFC translocation, beta-gal luminescence, 2 h
Outline: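 CHO-K1 cells expressing nuclear EA and GR-ED fragments of b-gal; compounds titrated up to 46 uM final, 2 h at 37 C. GR nuclear translocation read as complemented b-gal luminescence after 1 h RT detection.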

[15] = measured here: cell count channel max response
[16] = measured here: lipid channel max response

CC1(C)O[C@H]2C[C@@H]3[C@H]4CCC5=CC(=O)CC[C@@]5(C)[C@]4(F)[C@@H](O)C[C@@]3(C)[C@@]2(C(=O)CCl)O1
-17.1%: max response [6, 16]
inactive: outcome [1] | Potency [2] | activity change, negative = inhibition [3] 17.6% | outcome [4] | Potency [5] | activity change, negative = inhibition [6] -3.97% | outcome [7] | Potency [8] | Potency [9] | Potency (FAB9)
active: Potency ([10]; parasite line B) 1.58 µM | Potency (CP191) 3.16 µM | Potency (CP217) 2.24 µM | Potency (CP250) 3.98 µM | Potency (CP256) 3.55 µM
-11.4%: max response [6, 15]

CCC[C@@H]1O[C@@H]2C[C@@H]3[C@H]4CCC5=CC(=O)C=C[C@@]5(C)[C@H]4[C@H](O)C[C@@]3(C)[C@@]2(C(=O)CO)O1
inactive: outcome [1] | Potency [2] | activity change, negative = inhibition [3] -1.55% | outcome [4] | Potency [5] | outcome [11] | activity change, negative = inhibition [6] -3% | outcome [7] | Potency [12] | Potency [8] | Potency [9]
-2.78%: max response [6, 16]
4.44%: max response [6, 15]
active: Potency ([10]; parasite line A) 11.2 µM | Potency ([10]; parasite line B) 11.2 µM | Potency (CP191) 11.2 µM | Potency (CP217) 10 µM | Potency (CP250) 11.2 µM | Potency (CP256) 11.2 µM

C[C@H]1CC[C@]2(OC1)O[C@@H]1C[C@@H]3[C@@H]4CC[C@H]5C[C@@H](O)CC[C@]5(C)[C@@H]4CC(=O)[C@@]3(C)[C@H]1[C@@H]2C
-5.08%: max response [6, 15]
inactive: outcome [1] | Potency [2] | activity change, negative = inhibition [3] 0.559% | outcome [4] | Potency [5] | outcome [11] | activity change, negative = inhibition [6] -1.95% | outcome [7] | Potency [12] | Potency [8] | Potency [9] | activity, negative = inhibition ([10]; parasite line A) 11.1% | activity, negative = inhibition ([10]; parasite line B) 13.9% | Potency (CP191) | Potency (CP217) | Potency (CP250) | Potency (CP256) | Potency (FAB9) | Potency (JCK)
-7.26%: max response [6, 16]

CCCC[C@H](CC)CN1CN(C[C@@H](CC)CCCC)CC(C)(N)C1
inactive: outcome [1] | Potency [2] | activity change, negative = inhibition [3] -26.2% | outcome [4] | outcome [11] | activity change, negative = inhibition [6] -1.27% | outcome [7] | Potency [8] | Potency [9] | activity, negative = inhibition ([10]; parasite line A) -5.01% | activity, negative = inhibition ([10]; parasite line B) 14.7% | Potency (CP191) | Potency (CP217) | Potency (CP250) | Potency (CP256) | Potency (FAB9) | Potency (JCK)
-2.09%: max response [6, 16]
0.881%: max response [6, 15]

CCOC(=O)C1=C(C)NC(C)=C(C(=O)OC)[C@@H]1c1cccc([N+](=O)[O-])c1
-22.2%: max response [6, 16]
active: Potency [2] 15.8 µM
-15%: max response [6, 15]
inactive: outcome [1] | activity change, negative = inhibition [3] -23.9% | outcome [4] | Potency [5] | activity change, negative = inhibition [6] 0.673% | Potency [12]

CC[C@@H]1OC(=O)[C@H](C)[C@H](O[C@@H]2C[C@](C)(OC)[C@H](O)[C@H](C)O2)[C@H](C)[C@H](O[C@@H]2O[C@@H](C)C[C@@H](N(C)C)[C@@H]2O)[C@](C)(O)C[C@H](C)[C@@H]2N[C@H](COCCOC)O[C@H]([C@@H]2C)[C@]1(C)O
-9.89%: max response [6, 16]
inactive: outcome [1] | Potency [2] | activity change, negative = inhibition [3] -16.7% | outcome [4] | Potency [5] | activity change, negative = inhibition [6] -3.92% | Potency [12]
-8.33%: max response [6, 15]

COCC(=O)Nc1c(I)c(C(=O)NC[C@@H](O)CO)c(I)c(C(=O)N(C)C[C@@H](O)CO)c1I
inactive: outcome [1] | Potency [2] | activity change, negative = inhibition [3] 3.09% | outcome [4] | Potency [5] | outcome [11] | activity change, negative = inhibition [6] -0.947% | outcome [7] | Potency [8] | Potency [9] | activity, negative = inhibition ([10]; parasite line A) -0.503% | activity, negative = inhibition ([10]; parasite line B) -0.0954% | Potency (CP191) | Potency (CP217) | Potency (CP250) | Potency (CP256) | Potency (FAB9) | Potency (JCK)
-9.01%: max response [6, 16]
-5.27%: max response [6, 15]

CC(C)NC[C@H]1CCc2cc(CO)c([N+](=O)[O-])cc2N1
-10%: max response [6, 15]
active: Potency [2] 10 µM
-14.1%: max response [6, 16]
inactive: outcome [1] | outcome [4] | Potency [13] > 20.6 µM | Potency [14] > 20.6 µM | outcome [11] | activity change, negative = inhibition [6] -3.1% | outcome [7] | Potency [12] | Potency [8] | Potency [9] | activity, negative = inhibition ([10]; parasite line A) 7.96% | activity, negative = inhibition ([10]; parasite line B) 12.7% | Potency (CP191) | Potency (CP217) | Potency (CP250) | Potency (CP256) | Potency (FAB9) | Potency (JCK)

C[C@]12CC[C@@H]3C(=CCc4cc(O)ccc43)[C@@H]1CCC2=O
-15.4%: max response [6, 16]
active: Potency [2] 10 µM
inactive: outcome [1] | activity change, negative = inhibition [3] 1.57% | Potency [13] > 20.6 µM | Potency [14] > 20.6 µM | Potency [5] | outcome [11] | activity change, negative = inhibition [6] -4.32% | Potency [12]
-14.4%: max response [6, 15]
